Hit rate of the full screen: of about 63,000 compounds, about 1,100 (1.7%) were called active. The sample as a whole holds a higher share of actives than the screen did. Potency and affinity values are given separately. Values without a mark were called inactive.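 Rule for the calls: active = compounds whose percent cytotoxicity in the single-dose primary screen, scaled between solvent and toxic-drug controls, exceeds 50; inactive = the rest.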
experiment: viability loss of HPDE-C7K cells – cell-based, fluorescence, HTS, primary screen (AID 431); details: HPDE-C7K KRASV12 cells, Alamar Blue viability, 48 h; at 10 µM; stronger effect = higher value;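 note: 0% = DMSO solvent wells and 100% = doxorubicin-treated wells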

Row | Compound | cytotoxicity
1 | Oc1ccc(CN2CCN(Cc3ccccc3)CC2)c2cccnc12 | 6.1%
2 | COc1ccc(N=c2oc3cc(O)ccc3cc2C(=O)NCC2CCCO2)c(OC)c1 (stereo unspecified) | 53.8% (active)
3 | CCCc1cc(=O)n2[nH]c(-c3cc(OC)c(OC)c(OC)c3)nc2n1 | -9.7%
4 | O=C(c1nc2nc(-c3ccc(Cl)cc3)cc(C(F)(F)F)n2n1)N1CCOCC1 | 3.6%
5 | CCOC(=O)Cc1cc(=O)[nH]c(Nc2nc3ccccc3o2)n1 | -12.3%
6 | CC(C)(C)OC(=O)N[C@@H](Cc1ccccc1)c1nnc(S(=O)(=O)Cc2cccc(F)c2)o1 | -21.9%
7 | Cc1cc(C(=O)OCC(=O)N2CC(C)CC(C)C2)c(C)o1 (stereo unspecified) | -1%
8 | O=C1c2[nH]nc(-c3ccccc3O)c2C(c2cccc(Cl)c2)N1CC1CCCO1 (stereo unspecified) | 38.2%
9 | COc1ccc(OC)c(C2CC(=O)c3c([nH]c(C(=O)OCC4CCCO4)c3C)C2)c1 (stereo unspecified) | 7.8%
10 | COc1ccc(-n2c(N)c(C(=O)NCc3ccco3)c3nc4ccccc4nc32)c(OC)c1 | 5.2%
11 | C=C(C)COc1ccc(-c2n[nH]c(C)c2Oc2ccccc2OC)c(O)c1 | 66.1% (active)
12 | CN(C)S(=O)(=O)n1cnc(-c2ccccc2)c1-c1ccccc1 | -11.5%
13 | Cc1ccc(S(=O)(=O)C(C#N)c2nc3ccccc3nc2N2CCCC2)cc1C (stereo unspecified) | 56.7% (active)
14 | COc1ccc(CC(=O)Nc2c3c(nn2-c2cccc(C)c2C)CS(=O)C3)cc1OC (stereo unspecified) | 0.8%
15 | O=C(Nc1ccncc1)c1ccccc1F | -14.5%
16 | NS(=O)(=O)c1ccc(S(=O)(=O)N(Cc2ccccc2F)CC2CCCO2)cc1 (stereo unspecified) | 4%
17 | Nc1c(S(=O)(=O)c2ccccc2)c2nc3ccccc3nc2n1/N=C/c1ccco1 | 45.3%
18 | Cc1cccc(C)c1NC(=O)CSc1nnc(Cn2nnc(-c3ccccc3)n2)n1-c1ccccc1 | -8.4%
19 | Cc1ccc2cc(CN(Cc3ccccc3)Cc3nnnn3C3CCCC3)c(=O)[nH]c2c1 | 56.3% (active)
20 | CCOC(=O)/C=C1\NC(C)(C)Cc2cc(OC)c(O)cc21 | 5.5%
21 | O=C(Nc1ccccc1C(F)(F)F)c1cc(S(=O)(=O)N2CCOCC2)ccc1F | 24.1%
22 | O=C(CSc1nnc(SCc2ccc(Cl)cc2)s1)N1CCN(C(=O)c2ccco2)CC1 | -15.2%

Row | Compound | cytotoxicity
23 | CCc1nnc(NC(=O)CN2CCN(c3ccccc3OC)CC2)s1 | -2.9%
24 | CCOc1ccc(-c2nnn(CC(=O)Nc3ccccc3OC)n2)cc1OCC | -3.2%
25 | Cc1ccc(-n2c(SCC(=O)NCc3ccco3)nc3sc(C)c(C)c3c2=O)cc1 | -4%
26 | COc1cc2c(=O)n(-c3ccc(C)cc3)c(=O)n(CC(=O)c3ccc4c(c3)OCO4)c2cc1OC | 2.3%
27 | O=C(Nc1ccc2c(c1)OCCO2)C1CCN(C(=O)c2ccc(Br)cc2)CC1 | 4.7%
28 | C=CCOc1ccccc1/C=N/O | -4.8%
29 | c1ccc2oc(SCc3nc4ccccc4s3)nc2c1 | 1.9%
30 | Cc1ccc(-n2c(N)c(-c3nc4ccccc4n3C)sc2=S)cc1 | 9.5%
31 | Nc1nncn1C(=O)CCc1ccccc1 | 4%
32 | COc1ccc(C2C(C(C)=O)=C(C)N=c3s/c(=C/c4ccc5c(c4)OCO5)c(=O)n32)cc1 (stereo unspecified) | -10.1%
33 | CCOC(=O)c1ccc(NC(=O)CCc2ccc(CC)o2)cc1 | 8.4%
34 | O=C(Nc1ccc(F)c(Cl)c1)c1ccc2c(=O)n3c(nc2c1)CCCCC3 | -3.7%
35 | O=C(CSCc1ccco1)c1cccs1 | -15.8%
36 | CCN(CC)C(=O)CSc1ncnc2c1nnn2-c1ccc(OC)cc1 | -10.4%
37 | CCN1CCN(c2ncnc3c2sc(=S)n3-c2ccccc2)CC1 | 2.5%
38 | N#Cc1nc(COc2ccc(-c3ccccc3)cc2)oc1NCCCN1CCOCC1 | 50.8% (active)
39 | O=C(CNCCC1=CCCCC1)Nc1ccccc1N1CCCCC1 | 74.2% (active)
40 | CC(=O)C1=C(O)C(=O)N(CCN2CCOCC2)C1c1ccc(N(C)C)cc1 (stereo unspecified) | -11.6%
41 | COc1ccc(-c2cnc(SCC(=O)Nc3cc(C)on3)n2Cc2ccco2)cc1 | 0.3%
42 | COc1ccc(NC(=O)C2CC2)cc1-n1cnnn1 | -12.2%
43 | Cc1ccc2nc(NCCO)nc(-c3ccccc3)c2c1 | 16.3%
44 | Cc1cccc(S(=O)(=O)c2c(N)n(/N=C/c3cccnc3)c3nc4ccccc4nc23)c1 | 23.4%

Row | Compound | cytotoxicity
45 | Nc1nnc(N2CCCCC2)s1 | -11.2%
46 | CCOC(=O)N1CCN(C(=O)c2ccccc2CCc2ccccc2)CC1 | 12.2%
47 | COc1ccc2c(c1OC)C(=O)N1c3ccccc3C(=O)N(c3ccc(F)cc3)C21 (stereo unspecified) | 12.3%
48 | CCCn1c(Sc2nnnn2-c2ccccc2)n[nH]c1=O | -14.1%
49 | COc1ccc(C(NC(C)=O)c2ccc3cccnc3c2O)c(OC)c1 (stereo unspecified) | -6.2%
50 | O=C(CSc1nc(-c2ccco2)cc(C(F)(F)F)n1)Nc1cccnc1 | -0.8%
51 | Cc1cc(C)c(NC(=O)CN2CCN3CCCC3C2)c(C)c1 (stereo unspecified) | 2.9%
52 | COCCn1c(SCC(=O)Nc2nc(C)c(Cl)cc2Cl)nc2ccccc21 | -6.8%
53 | CC1CN(S(=O)(=O)c2ccc(C(=O)Nc3nnc(-c4ccc5c(c4)CCCC5)o3)cc2)CC(C)O1 (stereo unspecified) | 33.7%
54 | Oc1ccc(-c2nc(-c3ccc(O)c(O)c3)cs2)cc1 | 79.5% (active)
55 | O=C(Nc1nc2ccccc2[nH]1)c1ccc(F)cc1 | -12%
56 | COc1cccc(C2=CC(c3cc(OC)ccc3OC)n3nnnc3N2)c1 (stereo unspecified) | 65.1% (active)
57 | O=C(O)CCc1cc(I)c(Oc2ccc(O)c(I)c2)c(I)c1 | 81.2% (active)
58 | Cc1nn(-c2ccccc2)c(OC(=O)c2cccs2)c1S(=O)(=O)c1ccccc1 | 1.2%
59 | COc1ccc(S(=O)(=O)Cc2ccc(C(=O)NC3CC3)o2)cc1 | -11.3%
60 | CCC(=O)Nc1c(C#N)c2nc3ccccc3nc2n1-c1ccccc1C | 2.8%
61 | COc1ccc(CCNc2nc(-c3sc(N)nc3C)cs2)cc1OC | 16.4%
62 | C[C@]12CC[C@@H]3c4ccc(O)cc4CC[C@H]3[C@@H]1CC[C@@H]2OC(=O)CCC(=O)O | -1.7%
63 | O=C(CCN1CCCC1Cc1ccccc1)c1ccc2c(c1)OCCO2 (stereo unspecified) | -15.3%
64 | O=C(CN1C(=O)COc2ccccc21)N(Cc1cccnc1)Cc1cccc(F)c1 | -1.8%
65 | CC(Oc1ccc(Cl)cc1)C(=O)Nc1nccs1 (stereo unspecified) | -6%
66 | CC(C)OC(=O)c1c(NC(=O)c2cccs2)sc2c1CCCC2 | -3.4%

From PubChem BioAssay AID431 (Sanford-Burnham Center for Chemical Genomics, 2006)
